The source of these data is PubChem BioAssay (EPA / NIEHS).

Records with an inconclusive call do not appear. Active and inactive are the calls of the source. The calls were made as follows, unless noted: active = hit-call score of the fitted dose curve at least 0.9, where 1 is the maximum; inactive = score below 0.9.

In experiment [1] the target is Paired box protein Pax-6 (Homo sapiens) (UniProt P26367). The experiment is described as follows: ATG_Pax6_CIS: Attagene CIS-FACTORIAL HepG2 Assay for human Paired Box 6 (PAX6) (AID 2282956). As to conditions: HepG2 CIS-FACTORIAL PAX6 reporter transcription, RNA readout; actives raise or lower the signal. The gist of the method: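 DMSO-referenced bidirectional fits of reporter mRNA fluorescence; HepG2 with transient cis-promoter MRTUs, 24 h post-dose, RT-PCR plus capillary electrophoresis detection.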
Chain of Paired box protein Pax-6 (Homo sapiens) (P26367 whole entry, looked up): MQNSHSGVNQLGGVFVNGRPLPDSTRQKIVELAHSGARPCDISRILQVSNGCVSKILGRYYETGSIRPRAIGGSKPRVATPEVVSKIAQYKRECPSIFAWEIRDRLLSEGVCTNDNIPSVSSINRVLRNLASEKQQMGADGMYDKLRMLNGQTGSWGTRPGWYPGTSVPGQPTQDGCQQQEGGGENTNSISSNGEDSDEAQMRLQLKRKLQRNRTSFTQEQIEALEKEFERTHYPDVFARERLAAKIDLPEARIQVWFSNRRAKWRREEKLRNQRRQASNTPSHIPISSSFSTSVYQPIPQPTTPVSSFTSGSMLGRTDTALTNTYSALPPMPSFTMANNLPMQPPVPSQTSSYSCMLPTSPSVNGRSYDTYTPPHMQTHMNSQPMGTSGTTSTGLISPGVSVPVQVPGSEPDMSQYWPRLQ

The nature of experiment [2]: ATG_PXRE_CIS: Attagene CIS-FACTORIAL HepG2 Assay for human Pregnane X Receptor Element (PXRE) (AID 2282957). The note with it: HepG2 Attagene CIS-FACTORIAL PXRE reporter, mRNA; actives raise or lower the signal. The gist of the method: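 Bidirectional activity, baselined to DMSO, derived from reporter mRNA fluorescence (RT-PCR plus capillary electrophoresis) in HepG2 cells bearing cis-promoter reporter units, 24 h exposure.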

Experiment [3] is described as follows: ATG_PPRE_CIS: Attagene CIS-FACTORIAL HepG2 Assay for human Peroxisome Proliferator-activated Response Element (PPRE) (AID 2282958). As to conditions: HepG2 PPRE cis-element reporter, Attagene transcription factor profiling; actives raise or lower the signal. In short, it runs like this: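 Read-out: fluorescent reporter mRNA fragments resolved by capillary electrophoresis after RT-PCR. HepG2 cells carried transiently transfected PPRE-driven cis reporter constructs and were dosed for 24 h; gain or loss of signal fitted relative to DMSO.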

Experiment [4] in a line: ATG_RORE_CIS: Attagene CIS-FACTORIAL HepG2 Assay for human RAR-related Orphan Receptor Element (RORE) (AID 2282959). As to conditions: HepG2 Attagene cis-factorial RORE reporter, mRNA; actives raise or lower the signal. In short, it runs like this: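 Readout: fluorescent reporter mRNA by RT-PCR plus capillary electrophoresis, 24 h after dosing transfected HepG2 cells. Endogenous transcription factor activity on a cis promoter element is measured. Gain or loss of signal fitted against DMSO.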

The nature of experiment [5]: ATG_Sox_CIS: Attagene CIS-FACTORIAL HepG2 Assay for human SRY-box transcription factor (SOX) (AID 2282960). The note with it: HepG2 Attagene cis-factorial SOX reporter, mRNA; actives raise or lower the signal. In short, it runs like this:
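Read-out: fluorescent RT-PCR products of SOX1-linked reporter transcripts resolved by capillary electrophoresis, fitted bidirectionally against DMSO. Transiently transfected HepG2 cells, 24 h after chemical exposure, endogenous transcription factor activity.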

Experiment [6] has as its target Transcription factor Sp1 (Homo sapiens) (UniProt P08047). In words: ATG_Sp1_CIS: Attagene CIS-FACTORIAL HepG2 Assay for human Specificity Protein 1 (Sp1) (AID 2282961). The note with it: HepG2 Sp1 cis-reporter transcription, actives raise or lower the signal. The gist of the method:
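Read-out: fluorescence of 6-FAM-labeled, HpaI-digested RT-PCR products separated by capillary electrophoresis. HepG2 cells carried transfected cis-element reporter units and were exposed to chemicals for 24 h; gain or loss of signal fitted relative to DMSO.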

Experiment [7] can be described thus: ATG_SREBP_CIS: Attagene CIS-FACTORIAL HepG2 Assay for human Sterol Regulatory Element Binding (SREBP) (AID 2282962). As to conditions: HepG2 Attagene cis-factorial SREBP reporter, mRNA; actives raise or lower the signal. In short, it runs like this: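 In this cis-format assay, HepG2 liver cells express reporters controlled by promoter elements responsive to native transcription factors. Exposure lasts 24 h; reporter mRNA fluorescence from capillary electrophoresis gives the signal, fitted bidirectionally against DMSO.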

The target in experiment [8] is Signal transducer and activator of transcription 3 (Homo sapiens) (UniProt P40763). The experiment is described as follows: ATG_STAT3_CIS: Attagene CIS-FACTORIAL HepG2 Assay for human Signal Transducer and Activator of Transcription 3 (STAT3) (AID 2282963). As to conditions: HepG2, Attagene cis-factorial STAT3 reporter transcription; actives raise or lower the signal. The gist of the method: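 HepG2, MRTU-transfected, 24 h dosing. RNA → RT → PCR → FAM label → HpaI → CE. Bidirectional fit vs DMSO.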
Chain of Signal transducer and activator of transcription 3 (Homo sapiens) (P40763 whole entry, looked up): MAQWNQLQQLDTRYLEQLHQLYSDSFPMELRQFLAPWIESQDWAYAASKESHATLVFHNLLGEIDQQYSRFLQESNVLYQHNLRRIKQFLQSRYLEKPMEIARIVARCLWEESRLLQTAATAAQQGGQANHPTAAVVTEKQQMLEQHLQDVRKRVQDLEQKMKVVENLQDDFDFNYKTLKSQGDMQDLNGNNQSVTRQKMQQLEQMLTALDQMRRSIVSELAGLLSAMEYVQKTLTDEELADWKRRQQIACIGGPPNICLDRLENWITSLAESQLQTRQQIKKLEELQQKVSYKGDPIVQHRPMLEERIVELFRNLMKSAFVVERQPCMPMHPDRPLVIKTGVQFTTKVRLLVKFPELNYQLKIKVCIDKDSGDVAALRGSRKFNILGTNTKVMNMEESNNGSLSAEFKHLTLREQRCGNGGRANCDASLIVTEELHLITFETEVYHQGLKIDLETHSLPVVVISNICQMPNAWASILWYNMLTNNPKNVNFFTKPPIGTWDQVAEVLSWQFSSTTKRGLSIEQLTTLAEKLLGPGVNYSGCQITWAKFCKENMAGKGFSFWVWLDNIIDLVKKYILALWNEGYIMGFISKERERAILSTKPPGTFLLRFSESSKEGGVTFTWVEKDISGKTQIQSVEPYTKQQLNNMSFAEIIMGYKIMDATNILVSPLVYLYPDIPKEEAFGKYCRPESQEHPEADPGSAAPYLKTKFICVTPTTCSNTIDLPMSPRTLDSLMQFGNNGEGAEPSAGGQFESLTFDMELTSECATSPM

A short description of experiment [9]: ATG_TA_CIS: Attagene CIS-FACTORIAL HepG2 Assay for human TA Basal Promoter (AID 2282964). As to conditions: HepG2 Attagene CIS-factorial TA basal promoter reporter; actives raise or lower the signal. In short, it runs like this:
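HepG2 cells transiently transfected with multiplexed cis-promoter reporter units, dosed 24 h. Reporter mRNA measured by RT-PCR, 6-FAM labelling, HpaI digestion and capillary electrophoresis; bidirectional fit versus DMSO baseline, serving as background control.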

A short description of experiment [10]: ATG_TCF_b_cat_CIS: Attagene CIS-FACTORIAL HepG2 Assay for human T-Cell-Factor with beta-catenin (TCF/b-cat) (AID 2282965). As to conditions: HepG2 TCF/beta-catenin cis-reporter transcription, actives raise or lower the signal. In short, it runs like this:
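HepG2 cells transiently transfected with multiple cis-promoter-regulated reporter transcription units, so endogenous transcription factor activity is measured. Reporter mRNA read 24 hours after dosing by RT-PCR, fluorescent labelling and capillary electrophoresis; bidirectional fitting against DMSO.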

Experiment [11] is described as follows: ATG_TAL_CIS: Attagene CIS-FACTORIAL HepG2 Assay for human TAL Basal Promoter (AID 2282966).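 Also: background control endpoint measuring basal TAL promoter reporter mRNA not a specific factor.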 As to conditions: HepG2 Attagene cis-factorial TAL promoter reporter; actives raise or lower the signal. In short, it runs like this:
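Human hepatoma HepG2 cells, transfected with promoter-regulated reporter units, were treated 24 h. Reporter transcript levels, measured through RT-PCR and capillary electrophoresis, were fitted for gain or loss relative to DMSO.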

Experiment [12] is described as follows: ATG_TGFb_CIS: Attagene CIS-FACTORIAL HepG2 Assay for human Transforming Growth Factor (TGF) (AID 2282967). As to conditions: HepG2 Attagene CIS TGFb reporter, mRNA transcription; actives raise or lower the signal. The gist of the method:
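HepG2 cells transiently transfected with cis-promoter-driven multiplexed reporter units; 24 h compound exposure. Reporter mRNA measured by RT-PCR, 6-FAM labeling, HpaI digestion and capillary electrophoresis; bidirectional fit versus DMSO baseline.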

Experiment [13] addresses X-box-binding protein 1 (Homo sapiens) (UniProt P17861). The experiment is described as follows: ATG_Xbp1_CIS: Attagene CIS-FACTORIAL HepG2 Assay for human X-box Binding Protein 1 (XBP1) (AID 2282972). The note with it: HepG2 XBP1 cis-element reporter, Attagene multiplex; actives raise or lower the signal. In short, it runs like this: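 Changes in reporter transcript abundance, read by RT-PCR and capillary electrophoresis, reflect endogenous transcription factor activity. Transfected HepG2 cells received compound for 24 hours; DMSO defined baseline for bidirectional analysis.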

Experiment [14] is described as follows: ATG_M_19_TRANS: Attagene TRANS-FACTORIAL HepG2 Assay for M19 Transcription Factor (Internal Marker) (AID 2282974; active = hit-call score of the fitted dose curve at least 0.9, where 1 is the maximum). The note with it: HepG2 Attagene TRANS-FACTORIAL M19 internal marker reporter. In short, it runs like this:
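24 h chemical exposure of transiently transfected HepG2 (MRTU library). RNA → oligo(dT) RT → PCR → 6-FAM labelling → HpaI cut → CE fluorescence. Positive-direction fit vs DMSO baseline; background internal-marker readout.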

In experiment [15] the target is Nuclear receptor subfamily 1 group I member 3 (Homo sapiens) (UniProt Q14994). In words: ATG_CAR_TRANS: Attagene TRANS-FACTORIAL HepG2 Assay for human Constitutive Androstane Receptor (CAR) (AID 2282969; active = hit-call score of the fitted dose curve at least 0.9, where 1 is the maximum;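 also: activators raise reporter mRNA above DMSO so AC50 marks induction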). The note with it: HepG2 Attagene TRANS-FACTORIAL CAR reporter. The gist of the method: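 Steps: transient transfection of HepG2 with multiple GAL4-UAS reporter units; 24 h compound incubation; RNA isolation, RT-PCR, 6-FAM primer extension, HpaI digest; capillary electrophoresis. Gain-of-signal relative to DMSO negative control.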
Chain of Nuclear receptor subfamily 1 group I member 3 (Homo sapiens) (Q14994 whole entry, looked up, the tested form may be a part): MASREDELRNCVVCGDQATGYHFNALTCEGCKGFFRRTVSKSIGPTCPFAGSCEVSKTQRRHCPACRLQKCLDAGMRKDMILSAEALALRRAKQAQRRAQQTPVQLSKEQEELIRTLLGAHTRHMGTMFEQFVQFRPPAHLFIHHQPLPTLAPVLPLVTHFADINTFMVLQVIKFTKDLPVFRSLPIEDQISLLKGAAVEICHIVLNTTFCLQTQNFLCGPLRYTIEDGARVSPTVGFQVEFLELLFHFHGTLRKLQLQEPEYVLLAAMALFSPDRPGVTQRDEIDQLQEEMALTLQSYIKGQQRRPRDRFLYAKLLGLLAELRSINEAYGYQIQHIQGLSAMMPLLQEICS

The target of experiment [16] is Estrogen receptor (Homo sapiens) (UniProt P03372). The experiment is described as follows: ATG_ERa_TRANS: Attagene TRANS-FACTORIAL HepG2 Assay for human Estrogen Receptor alpha (ERa) (AID 2282970; active = hit-call score of the fitted dose curve at least 0.9, where 1 is the maximum). As to conditions: HepG2 Attagene TRANS ERa GAL4 reporter, mRNA. In short, it runs like this: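 Signal derives from fluorescence of labelled reporter PCR fragments separated by capillary electrophoresis. HepG2 cells transiently carrying multiple GAL4-UAS reporter units were treated 24 hours, and induction above DMSO baseline was fitted as activity.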
Chain of Estrogen receptor (Homo sapiens) (P03372 whole entry, looked up, the tested form may be a part): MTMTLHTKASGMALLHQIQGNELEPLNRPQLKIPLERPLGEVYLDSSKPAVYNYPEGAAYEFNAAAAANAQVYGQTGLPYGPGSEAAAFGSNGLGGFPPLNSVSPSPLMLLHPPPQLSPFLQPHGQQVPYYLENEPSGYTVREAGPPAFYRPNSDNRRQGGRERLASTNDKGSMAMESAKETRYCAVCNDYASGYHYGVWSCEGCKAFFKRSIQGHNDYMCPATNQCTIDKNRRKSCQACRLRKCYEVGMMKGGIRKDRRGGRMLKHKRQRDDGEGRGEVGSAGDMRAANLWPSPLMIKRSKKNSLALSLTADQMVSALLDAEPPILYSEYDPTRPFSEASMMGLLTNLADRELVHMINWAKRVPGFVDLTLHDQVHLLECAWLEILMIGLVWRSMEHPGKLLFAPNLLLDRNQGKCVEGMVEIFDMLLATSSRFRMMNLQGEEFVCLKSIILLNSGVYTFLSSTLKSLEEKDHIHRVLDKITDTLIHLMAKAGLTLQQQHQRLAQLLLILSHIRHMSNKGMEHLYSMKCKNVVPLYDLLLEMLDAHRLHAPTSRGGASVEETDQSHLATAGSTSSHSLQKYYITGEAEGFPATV

Experiment [17] is described as follows: ATG_GAL4_TRANS: Attagene TRANS-FACTORIAL HepG2 Assay for GAL4 (Internal Marker) (AID 2282976; active = hit-call score of the fitted dose curve at least 0.9, where 1 is the maximum). As to conditions: HepG2 Attagene TRANS GAL4 internal marker reporter. In short, it runs like this: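 Liver HepG2 line bearing multiplexed GAL4-UAS reporter constructs; 24 h chemical treatment. Transcripts were quantified as fluorescent fragments on capillary electrophoresis after RT-PCR and HpaI cut, with activity fitted upward from DMSO.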

Experiment [18] is described as follows: ATG_VDRE_CIS: Attagene CIS-FACTORIAL HepG2 Assay for human Vitamin D Receptor Element (VDRE) (AID 2282968). The note with it: HepG2 VDRE cis-reporter transcription, actives raise or lower the signal. In short, it runs like this: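 Steps: transfect HepG2 with multiple reporter transcription units; dose chemicals 24 h; isolate RNA; RT-PCR; label with 6-FAM primer extension; HpaI digest; capillary electrophoresis. Curves fitted both directions against DMSO.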

Chain of X-box-binding protein 1 (Homo sapiens) (P17861 whole entry, looked up): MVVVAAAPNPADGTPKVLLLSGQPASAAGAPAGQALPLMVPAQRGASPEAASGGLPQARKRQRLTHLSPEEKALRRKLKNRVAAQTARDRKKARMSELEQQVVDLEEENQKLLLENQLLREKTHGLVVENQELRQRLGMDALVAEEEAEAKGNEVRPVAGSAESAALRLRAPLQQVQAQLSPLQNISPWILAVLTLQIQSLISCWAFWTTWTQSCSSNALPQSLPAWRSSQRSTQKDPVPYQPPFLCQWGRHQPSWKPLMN
Chain of Transcription factor Sp1 (Homo sapiens) (P08047 whole entry, looked up): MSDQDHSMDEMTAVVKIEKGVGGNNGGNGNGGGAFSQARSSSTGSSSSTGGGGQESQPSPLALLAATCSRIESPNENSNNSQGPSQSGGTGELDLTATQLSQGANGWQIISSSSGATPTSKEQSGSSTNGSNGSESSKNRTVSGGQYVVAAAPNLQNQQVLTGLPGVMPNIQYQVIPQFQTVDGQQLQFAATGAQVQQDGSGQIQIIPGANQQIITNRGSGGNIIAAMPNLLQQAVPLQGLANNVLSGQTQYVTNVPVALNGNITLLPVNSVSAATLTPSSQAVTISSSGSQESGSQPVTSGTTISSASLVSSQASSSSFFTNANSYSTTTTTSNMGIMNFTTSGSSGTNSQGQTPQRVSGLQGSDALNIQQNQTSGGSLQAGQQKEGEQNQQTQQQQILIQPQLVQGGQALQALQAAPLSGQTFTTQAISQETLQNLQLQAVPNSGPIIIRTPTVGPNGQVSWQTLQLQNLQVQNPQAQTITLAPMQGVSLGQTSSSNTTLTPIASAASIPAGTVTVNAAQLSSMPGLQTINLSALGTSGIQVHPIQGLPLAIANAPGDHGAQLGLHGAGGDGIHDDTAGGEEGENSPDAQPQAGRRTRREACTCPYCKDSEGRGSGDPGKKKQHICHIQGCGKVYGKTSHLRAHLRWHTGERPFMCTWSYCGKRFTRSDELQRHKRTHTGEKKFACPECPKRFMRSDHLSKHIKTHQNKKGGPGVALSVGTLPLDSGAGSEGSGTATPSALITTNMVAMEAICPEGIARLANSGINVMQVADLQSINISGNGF

In the case of `O=C(O)Cc1c(Cl)ccc(Cl)c1Cl`, the outcome in experiment [1], in experiment [2], in experiment [3], in [4], in [5] and in experiment [6] was inactive. The result in experiment [7], in experiment [8], in [9], in [10], in experiment [11] and in experiment [12] was inactive. Also, the compound was classed as inactive in [13] and in experiment [14].

For `Cc1ccc(OC(=O)CC(C)C)cc1`, the compound was classed as inactive in experiment [1], in experiment [2], in [3], in [4], in [5] and in [6]. Further, the compound was classed as inactive in experiment [7], in experiment [8], in experiment [9], in experiment [10], in [11] and in experiment [12]. Further, the outcome in experiment [15], in experiment [16], in experiment [13] and in experiment [17] was inactive.

For the compound `Clc1nc2ccccc2s1`, the compound was classed as inactive in experiment [1], in experiment [2], in [3], in experiment [4], in [5] and in [6]. The call in experiment [7], in [8], in experiment [9], in experiment [10], in [11] and in [12] was inactive. In addition, the call in [18], in [13] and in [17] was inactive.

As to `OC1CCCCCCCCCCC1`, the compound was classed as inactive in experiment [1], in experiment [3], in experiment [4], in [5], in experiment [6] and in experiment [7]. The compound was called inactive in experiment [8], in [9], in [10], in [11], in [12] and in [13]. For the same compound, the results for the AC50 in experiment [2] and in experiment [16] were 4.47 µM (active) and 10.6 µM (active), respectively.

In the case of `CC(=O)Oc1ccc(C)cc1`, the outcome in experiment [1], in experiment [2], in experiment [3], in experiment [4], in experiment [5] and in experiment [6] was inactive. For the same compound, the compound was called inactive in [7], in experiment [8], in [9], in [10], in [11] and in [12]. The result in [13], in [14] and in experiment [17] was inactive.

As a reminder, the AC50 is the concentration giving half of the maximal activity seen.
